Hits are enriched below; roughly 0.87% of the tested compounds scored in any of these assays.
EPAC2 antag – antagonists of human EPAC2; Q8WZA2; EPAC2 GEF exchange of Rap1B-BODIPY-GDP, fluorescence; Potency, µM (series often up to 114 µM), inactives show top-dose activity, negative = inhibition, hits mostly inhibitors; 360,000 tested, 0.18% active; AID 720708; also: potency is read from the fitted curve at half-maximal effect; % is scaled to controls: 0 for no effect and ±100 for the full control effect; nearly all actives have a fitted effect of over 45% in size
Target sequence (Q8WZA2 whole entry, looked up): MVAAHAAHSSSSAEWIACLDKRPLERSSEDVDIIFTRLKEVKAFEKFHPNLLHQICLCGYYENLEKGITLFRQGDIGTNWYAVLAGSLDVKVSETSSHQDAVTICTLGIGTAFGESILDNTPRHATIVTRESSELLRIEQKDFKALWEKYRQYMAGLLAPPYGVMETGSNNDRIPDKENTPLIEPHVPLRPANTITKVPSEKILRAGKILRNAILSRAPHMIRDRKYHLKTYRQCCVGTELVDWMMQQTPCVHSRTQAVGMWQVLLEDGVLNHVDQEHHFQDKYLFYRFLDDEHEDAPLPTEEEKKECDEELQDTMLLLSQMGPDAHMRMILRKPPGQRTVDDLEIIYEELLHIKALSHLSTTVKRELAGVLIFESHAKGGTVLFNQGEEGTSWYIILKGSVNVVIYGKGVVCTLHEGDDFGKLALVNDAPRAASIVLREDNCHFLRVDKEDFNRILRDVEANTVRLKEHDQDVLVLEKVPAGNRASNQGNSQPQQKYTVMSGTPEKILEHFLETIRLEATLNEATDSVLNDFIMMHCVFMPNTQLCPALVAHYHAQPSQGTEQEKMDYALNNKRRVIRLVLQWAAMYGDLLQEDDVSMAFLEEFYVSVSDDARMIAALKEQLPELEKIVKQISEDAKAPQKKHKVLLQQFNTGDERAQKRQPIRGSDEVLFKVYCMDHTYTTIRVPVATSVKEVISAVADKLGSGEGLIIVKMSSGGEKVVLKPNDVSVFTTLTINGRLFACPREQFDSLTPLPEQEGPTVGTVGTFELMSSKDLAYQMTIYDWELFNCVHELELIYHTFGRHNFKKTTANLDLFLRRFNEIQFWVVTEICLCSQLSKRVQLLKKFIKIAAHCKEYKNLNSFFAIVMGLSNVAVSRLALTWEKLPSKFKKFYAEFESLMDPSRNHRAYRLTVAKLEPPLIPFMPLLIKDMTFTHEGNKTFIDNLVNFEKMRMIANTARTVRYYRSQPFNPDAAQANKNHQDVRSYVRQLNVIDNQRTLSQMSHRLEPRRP
EPAC1 ag – agonists of human EPAC1; O95398; EPAC1 agonist qHTS, biochemical assay; response scale: 100% = response to 6.5 mM cAMP; Potency, µM (top dose mostly 154 µM), inactives show at the highest dose activation, hits mostly activators; 360,000 tested, 0.073% active; AID 720707; also: potency is read from the fitted curve at half-maximal effect; nearly all actives have a fitted effect of over 60% in size
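Normalized to 6.5 mM cAMP, activity reflects EPAC1-catalysed release of BODIPY-GDP from Rap1B, followed kinetically over 30 min at 480 nm excitation, 540 nm emission. Reaction contained 100 nM EPAC1, 250 nM Rap1B-BODIPY-GDP, 50 uM GDP.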
EPAC1 antag – blocks human EPAC1 exchange factor. EPAC1 GEF assay, Rap1b-BODIPY-GDP exchange fluorescence. Potency, µM (doses to about 115 µM), inactives show top-dose activity change, negative = inhibition, usual class: inhibitors. O95398. AID 720709. 360,000 tested, 0.14% active;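 also: potency is read from the fitted curve at half-maximal effect; plate controls were vehicle for no effect and positive control for full effect; nearly all actives have a fitted effect of over 50% in size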
USP1 inh – blocks the human USP1/UAF1 deubiquitinase complex | O94782 | recombinant USP1/UAF1, Ub-Rhodamine cleavage fluorescence | Potency, µM (series often up to 57.1 µM), inactives show at the highest dose activity change, negative = inhibition, most hits filed as inhibitors | 390,000 tested, 0.23% active | AID 743255; also: potency is read from the fitted curve at half-maximal effect; % is scaled to controls: 0 for no effect and ±100 for the full control effect; nearly all actives have a fitted effect of over 60% in size
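USP1/UAF1 complex at 1 nM was preincubated with compound for 15 min at room temperature, then Ub-Rho substrate (150nM final) was added. Fluorescence (480/540 nm) was read kinetically, 6 reads every 60 seconds.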
EPAC2 ag – activates human EPAC2 exchange factor; Q8WZA2; EPAC2 activation, biochemical qHTS; response scale: 100% = 6.5 mM cAMP response; Potency, µM (highest dose often 154 µM), for the others: at the highest dose activation, most hits filed as activators; 360,000 tested, 0.079% active; also: potency is read from the fitted curve at half-maximal effect; nearly all actives have a fitted effect of over 50% in size
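qHTS, titration series. 100 nM EPAC2 / 250 nM Rap1B-BODIPY-GDP / 50 uM GDP; RT; ex 480/em 540 nm, 5-min reads to 30 min. Norm. to 6.5 mM cAMP = activation.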
Coupling enz – counter-screen for Giardia aldolase inhibitors: coupling enzyme system; coupling enzyme system counterscreen, AmpLite Red fluorescence; activity change, negative = inhibition, % at 58.2 µM, hits read low; 290,000 tested, 0.67% active; AID 2472; in the data active = activity change below about -30%; also: % is scaled to controls: 0 for no effect and ±100 for the full control effect
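Final compound at 57.5 uM, incubated 10 min at RT with coupling enzyme reagent (glyceraldehyde-3-phosphate), then 20 min with substrate and AmpLite Red detection. Fluorescence read at 525/598 nm; tests interference with the coupling assay, not aldolase inhibition.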
The depositor's hits bear a star; ? = inconclusive; . = not tested or not shown. Unless noted, calls follow the shape of the dose curve; as a rule, active = well fitted curve in the direction sought with a large enough effect; inconclusive = small, poorly fitted or top-dose-only effect, or another doubt; inactive = no such curve, though single readings can be large; an effect the other way counts as inactive or inconclusive.

SMILES	EPAC2 antag	EPAC1 ag	EPAC1 antag	USP1 inh	EPAC2 ag	Coupling enz
O=[N+]([O-])c1ccc(Sc2cccc3cccnc23)c([N+](=O)[O-])c1	-5%	8%	-20%	-19%	11%	-47*
Cc1cccc(Cn2ccn(Cc3ccc(Cl)cc3)c(=O)c2=O)c1	.	.	.	-4%	.	.
COC(=O)c1ccc(OC(=O)CS(=O)c2ccccc2[N+](=O)[O-])cc1 (stereo not given)	-6%	3%	6%	-1%	-2%	0
CCOC(=O)N1CCN(S(=O)(=O)c2cccc3cccnc23)CC1	5%	-7%	-8%	3%	12%	2
O=C(NC1=C(Nc2ccc(F)cc2)C(=O)c2ccccc2C1=O)c1ccc(Cl)cc1	3%	-10%	-1%	?	-8%	-42*
Nc1ncnc2c1nc(Sc1ccc(Cl)cc1)n2[C@@H]1O[C@@H]2COP(=O)(O)O[C@H]2[C@H]1O	2.8µM*	?	?	-5%	?	.
CC(=O)C(C(C)=O)C1(O)C(=O)c2ccccc2C1=O	-10%	2%	-4%	7.9µM*	8%	-30*
O=C(NC1(O)C(=O)c2ccccc2C1=O)c1ccccc1	?	-4%	?	18µM*	12%	-25
COc1cc(CNC(C)c2ccccc2)cc(Br)c1OCc1ccccc1 (stereo not given)	-5%	6%	-13%	-16%	18%	0
CCN(CC)CCCNc1ccc2ncn3c4ccc(O)cc4c(=O)c1c23	60%	21%	9%	28µM*	-13%	.
COC(=O)c1ccc(-n2c(C)cc(C(=O)CCl)c2C)cc1	35µM*	3%	-27%	-17%	12%	5
Cc1ccc2c(c1)C(O)(c1c(C)[nH]c3ccccc13)C(=O)N2 (stereo not given)	0%	22%	-3%	-21%	-8%	-35*
COC(=O)CC1(c2ccccc2)C(=O)c2ccccc2C1=O	-4%	8%	-7%	-7%	12%	2
CCOc1cc(N2CCOCC2)c(OCC)cc1NC(=O)Cc1ccc(OC)c(OC)c1	8%	2%	-6%	-15%	0%	-41*
Cc1ccc2onc(CC(=O)Nc3cccc(C(F)(F)F)c3)c2c1	.	.	.	-16%	.	.
CN(C)S(=O)(=O)c1ccc2c(c1)C(=O)c1cc(S(=O)(=O)N(C)C)ccc1CC2	-7%	1%	-21%	.	10%	.
Cc1[nH]c2ccccc2c1/C=N/Nc1ccc([N+](=O)[O-])cc1	0%	-8%	-22%	-16%	-5%	-1
CN(C)CCCOc1ccc2c(c1)Sc1ccccc1CC2=O	2%	3%	-3%	-6%	17%	-66*
COc1ccc(NC(=O)Nc2cccc3c2O[C@@H](CN(C)CC2CCCCC2)[C@@H](C)CN([C@H](C)CO)C3=O)cc1	6%	-18%	-1%	-13%	-1%	.
CC1OC1P(=O)(O)O (stereo not given)	.	.	.	.	.	-1
CC1CC(C)CN(S(=O)(=O)c2ccc3c(c2)CCN3C(=O)CCC(=O)O)C1 (stereo not given)	-18%	-7%	-5%	-6%	2%	.
O=C(NCCCn1ccnc1)c1noc2c1CCc1ccccc1-2	6%	1%	6%	-23%	-2%	-44*
Nc1nonc1-c1nc2ccccc2n1CC(=O)N/N=C/c1ccc(-c2ccccc2C(=O)O)o1	1%	-2%	-5%	-19%	3%	-9
COc1cccc2c1C(=O)c1c(O)c3c(c(O)c1C2=O)CC(O)(C(C)=O)CC3OC1CC(O)C(O)C(C)O1 (stereo not given)	-1%	35%	31%	25µM*	-5%	.
NC(=O)c1ccc(N=Cc2c(O)ccc3ccccc23)cc1	36%	9%	-9%	?	-17%	.
SMILES	EPAC2 antag	EPAC1 ag	EPAC1 antag	USP1 inh	EPAC2 ag	Coupling enz
CC1CC1c1ccc(/C=C(\C#N)C(=O)Nc2ccc(Cl)cc2)o1 (stereo not given)	-1%	100µM*	10%	-19%	22%	-1
COC(=O)/N=C(/Cc1ccc(OC)cc1)c1ccc(OC)cc1	56µM*	9%	-8%	-22%	14%	-5
O=C(/C=C/c1ccco1)NCC1OCCc2ccccc21 (stereo not given)	8%	-1%	56µM*	-5%	-6%	1
Cc1cccc(-n2c(C)cc(C=C3C(=O)c4ccccc4C3=O)c2C)c1	3%	-1%	-10%	?	22%	-14
CC1CCN(c2ccc3c(c2)S(=O)(=O)c2cccc(C(=O)NC[C@@H]4CCCO4)c2C3=O)CC1	5%	7%	-24%	?	112µM*	.
O=C(O)c1ccc(N=Cc2c(O)ccc3ccccc23)cc1	-3%	7%	-12%	-27%	1%	-36*
COc1ccc(NC(=O)c2cc3c(C)nn(-c4ccccc4)c3s2)c(OC)c1	.	.	.	-29%	.	.
COc1ccc(Cl)cc1S(=O)(=O)N1CCN=C1C	-14%	-14%	3%	-7%	-7%	1
Cc1ccc(C2CC(c3cccs3)=NN2C(=O)CSc2nc(=O)n3cc(C)ccc3n2)cc1 (stereo not given)	7%	112µM*	-10%	-23%	8%	.
CN1CC=C2C(C#N)=C(N)C(C#N)(C#N)[C@H](c3ccoc3)[C@H]2C1	0%	27%	18%	?	15%	-31*
CCOC(=O)c1c(NC(=O)/C=C/c2ccc3c(c2)OCO3)sc(C)c1C	.	.	.	.	.	6
O=C(Sc1cccc2cccnc12)c1ccc(F)cc1	.	.	.	.	.	-3
CN1C(=O)/C(=C/c2ccc(OCc3ccc(F)cc3)cc2)N(C)C1=S	0%	6%	12%	-1%	14%	-3
Cc1ccc(C2CC2c2n[nH]c(=S)n2-c2cccc(C)c2)cc1 (stereo not given)	-13%	-1%	-25%	-16%	8%	-1
COc1ccccc1Oc1ccccc1[N+](=O)[O-]	?	2%	19%	-8%	-1%	-12
COc1cccc(/C=C2\SC(=S)N(NS(=O)(=O)c3ccccc3)C2=O)c1OC	?	8%	50µM*	-27%	1%	9
COc1cc(F)ccc1-c1csc(C(NC(C)=O)c2cccc(F)c2)n1 (stereo not given)	-10%	-3%	-16%	.	2%	.
O=C(Cn1cnc2ccccc2c1=O)Nc1ccc(-c2nnc3n2CCCCC3)cc1	0%	5%	-12%	-6%	9%	-1
Cc1ccccc1C1=C/C(=C(\SS/C(C(=O)c2ccc(OCC(=O)O)c(Cl)c2Cl)=C2\C=C(c3ccccc3C)SS2)C(=O)c2ccc(OCC(=O)O)c(Cl)c2Cl)SS1	71µM*	0%	50µM*	32µM*	-1%	.

From PubChem BioAssay
